IDH1 R132H inh – qHTS for Inhibitors of mutant isocitrate dehydrogenase 1 (IDH1): qHTS. IDH1-R132H enzyme, NADPH consumption, diaphorase/resazurin fluorescence. AID 602179, 2012. Potency, µM (titrated, usually from 76.6 µM), inactives show at the top dose activity change, negative = inhibition, actives largely listed as inhibitors. Isocitrate dehydrogenase [NADP] cytoplasmic (Homo sapiens), O75874. 390,000 tested, 0.093% active; also: potency is read from the fitted curve at half-maximal effect; % is scaled to controls: 0 for no effect and ±100 for the full control effect; nearly all actives have a fitted effect of over 65% in size
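IDH1-R132H (0.5 ug/mL) preincubated 30 min with compound, then NADPH (0.016 mM) and alpha-KG (2 mM) added; 80 min at RT, pH 7.5. Remaining NADPH coupled via diaphorase/resazurin to fluorescence (540/590 nm); concentration-response curves normalized to no-enzyme control.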
B2AR arrestin – qHTS assay of beta-arrestin-biased ligands of beta2-adrenergic receptor | Beta-2 adrenergic receptor (Homo sapiens), P07550 | beta-arrestin recruitment to beta2AR, cell-based reporter | Potency, µM (highest dose often 46.1 µM), inactives show at the top dose activation, actives largely listed as activators | 330,000 tested, 0.02% active;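 also: potency is read from the fitted curve at half-maximal effect; 0% = DMSO controls and full agonism = EC100 isoproterenol or metaproterenol; nearly all actives have a fitted effect of over 65% in size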
Target sequence (P07550 whole entry, looked up): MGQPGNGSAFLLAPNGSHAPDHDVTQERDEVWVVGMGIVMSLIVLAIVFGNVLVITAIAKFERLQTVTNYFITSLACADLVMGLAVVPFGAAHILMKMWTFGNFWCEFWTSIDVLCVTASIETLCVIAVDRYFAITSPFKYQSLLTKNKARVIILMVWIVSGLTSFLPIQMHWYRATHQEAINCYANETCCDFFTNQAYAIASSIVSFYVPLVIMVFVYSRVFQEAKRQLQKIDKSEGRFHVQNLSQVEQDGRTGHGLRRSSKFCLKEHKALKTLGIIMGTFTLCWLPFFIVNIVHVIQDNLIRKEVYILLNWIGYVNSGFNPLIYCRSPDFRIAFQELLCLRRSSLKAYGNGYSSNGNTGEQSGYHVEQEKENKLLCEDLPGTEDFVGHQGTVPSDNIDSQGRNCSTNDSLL
DRD3 agonist – qHTS of D3 Dopamine Receptor Agonist: qHTS; D3R DiscoveRx beta-arrestin cells, luminescence, 90 min; max activation, %; D(3) dopamine receptor (Homo sapiens), P35462; 410,000 tested, 0.58% active; in the data active = max activation above about 30%; also: 0% is about no effect
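Agonist mode: compounds and dopamine controls were applied to plated cells for 90 min at 37 degrees C after an overnight attachment at 1500 cells/well. Luminescent read-out followed 30 - 60 minutes at room temperature with DiscoveRx detection reagent.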
Integrin act MD – qHTS for Activators of Integrin-Mediated Alleviation for Muscular Dystrophy. Potency, µM (top dose mostly 38.3 µM), for the others: at the top dose activation, most hits filed as activators. 350,000 tested, 0.064% active. AID 624291, 2012. alpha7betagal myoblasts, beta-gal FDG fluorescence, 48 h;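 also: potency is read from the fitted curve at half-maximal effect; 100% = response of the positive control SU9516; nearly all actives have a fitted effect of over 60% in size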
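Alpha7betagal+/- myoblasts (passage 13) were plated 16-24 hr, then exposed to compounds (1:260 dilution of DMSO stock) for 48 hours at 37C. After MPER lysis, β-galactosidase reporter activity was read as FDG fluorescence (ex 480/em 540) after 30 minutes.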
D3 antag – qHTS of D3 Dopamine Receptor Antagonist: qHTS. D3R cells, DiscoveRx beta-arrestin luminescence, antagonist mode; stronger effect = lower value. max response, negative = inhibition, %. 360,000 tested, 2.5% active. AID 652054, 2013; in the data active = max response below about -50%; inconclusive = no clear call, values can overlap the other calls; also: % is scaled to controls: 0 for no effect and ±100 for the full control effect
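Cells plated overnight at 1500 cells/well, then exposed to library compounds with dopamine controls for 90 minutes at 37 degrees C. DiscoveRx reagent added for 30–60 minutes at room temperature; luminescence read, quantitative HTS format.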
* hit, by the source's call; [ ] = dose if it differs, or a comment. This is a sample that favours compounds with a hit; in the whole collection about 2.9% have one here. Unless noted, calls follow the shape of the dose curve; as a rule, active = well fitted curve in the direction sought with a large enough effect; inconclusive = small, poorly fitted or top-dose-only effect, or another doubt; inactive = no such curve, though single readings can be large; an effect the other way counts as inactive or inconclusive.

For OCC[C@@H]1C[C@@H](O)[C@H](O)[C@@]2(CCCCO2)O1 the results were IDH1 R132H inh -4.8%, DRD3 agonist 9.6, Integrin act MD 6.6% and D3 antag 0.0.
`CC(C)Cn1c([N+](=O)[O-])nc2c1c(=O)[nH]c(=O)n2C` gave IDH1 R132H inh 18.3%, B2AR arrestin -1.0%, DRD3 agonist -10.2, Integrin act MD -45.9% and D3 antag -13.2.
For O=C(CS(=O)c1ccccc1[N+](=O)[O-])Oc1ccc(Br)cc1 (configuration not stated) the results were IDH1 R132H inh -2.5%, B2AR arrestin -0.9%, DRD3 agonist 4.6, Integrin act MD inconclusive and D3 antag 5.9.
`CCN(CC)C(=O)Nc1ccc(C(=O)OC)cc1` gave IDH1 R132H inh 9.4%, B2AR arrestin 0.1%, DRD3 agonist 0.5, Integrin act MD -9.8% and D3 antag -69.0*.
For COc1ccc([N+](=O)[O-])cc1NC(=O)CC(c1ccccc1)c1ccccc1 the results were IDH1 R132H inh 2.7%, B2AR arrestin -0.5%, DRD3 agonist 2.3, Integrin act MD -3.6% and D3 antag -29.7.
`O=C(Oc1ccc(C(=S)N2CCOCC2)cc1)c1ccc([N+](=O)[O-])cc1[N+](=O)[O-]` gave IDH1 R132H inh -1.1%, B2AR arrestin -0.4%, DRD3 agonist -7.7, Integrin act MD 35.7% and D3 antag -29.1.
For COc1cc(C(=O)NC2CC3CCCC(C2)N3C2CC2)cc(OC)c1OC (configuration not stated) the results were IDH1 R132H inh -4.0%, B2AR arrestin -0.6%, DRD3 agonist -5.4, Integrin act MD 5.2% and D3 antag -10.7.
O=C(NCc1ccccc1Cl)C1(S(=O)(=O)c2ccc(Cl)cc2)CC1 was read as IDH1 R132H inh -6.0%, B2AR arrestin 0.7%, DRD3 agonist 3.2, Integrin act MD 10.3% and D3 antag 6.8.
Screening COc1ccc(-n2nc([N+](=O)[O-])c(=NCc3cccnc3)n2O)cc1 returned IDH1 R132H inh 9.0%, B2AR arrestin 0.4%, DRD3 agonist -25.0, Integrin act MD 1.8% and D3 antag 9.2.
Screening COc1ccccc1N1CCN(CC(O)COc2ccc(S(=O)(=O)N3CCOCC3)cc2)CC1 (configuration not stated) returned IDH1 R132H inh 7.2%, B2AR arrestin 0.1%, DRD3 agonist -30.9, Integrin act MD -21.9% and D3 antag -80.8*.
`COc1ccc(/C=C2\Cc3ccccc3C2=O)cc1OC` gave IDH1 R132H inh -1.4%, B2AR arrestin -0.5%, DRD3 agonist 0.8, Integrin act MD -14.9% and D3 antag 5.9.
`COc1ccccc1N1CCN(C/C(C)=C/c2ccccc2)CC1` gave IDH1 R132H inh 0.4%, B2AR arrestin -0.1%, DRD3 agonist -70.5, Integrin act MD -5.1% and D3 antag -88.8*.
`COc1ccc(-c2cc(-c3ccccc3)nc(NN)n2)cc1OC` gave IDH1 R132H inh -8.2%, B2AR arrestin 2.6%, DRD3 agonist -8.1, Integrin act MD 35.7% and D3 antag inconclusive.
`CCC(CC)C(=O)Nc1nnc(SCc2cc(=O)n3cccc(C)c3n2)s1` gave IDH1 R132H inh -4.9% and DRD3 agonist 62.4*.
`O=C(N/N=C/c1ccc(Cl)c([N+](=O)[O-])c1)c1cc(-c2ccc3c4c(cccc24)CC3)n[nH]1` gave IDH1 R132H inh 0.0%, B2AR arrestin 0.1%, DRD3 agonist -14.8, Integrin act MD 9.0% and D3 antag -58.4*.
Screening O=C(CC(c1cccs1)N1Cc2ccccc2C1=O)Nc1ccc(Cl)cc1 (configuration not stated) returned IDH1 R132H inh 22.3% and DRD3 agonist -20.7.
`COc1ccccc1-c1cc2nc(-c3ccccc3)cc(N3CCN(C(=O)c4ccco4)CC3)n2n1` gave IDH1 R132H inh -3.0%, DRD3 agonist 39.0*, Integrin act MD 13.2% and D3 antag 62.4.
CCN1CCN(CCCNC(=O)c2csc3c2CCCCC3)CC1 was read as IDH1 R132H inh 0.9%, B2AR arrestin 0.3%, DRD3 agonist -4.4, Integrin act MD 8.0% and D3 antag -54.1*.
`O=C1C=C(O)c2cccc3cccc1c23` gave IDH1 R132H inh 5.6%, B2AR arrestin -0.2%, DRD3 agonist -9.0, Integrin act MD -35.6% and D3 antag -76.5*.
Screening CCOC(=O)C(CCSC)Nc1nc(Cl)nc(Nc2ccc(Cl)cc2)n1 (configuration not stated) returned IDH1 R132H inh -0.5%, DRD3 agonist -12.8, Integrin act MD 31.1% and D3 antag -58.1*.
Screening COc1cc2c(-c3ccccc3C)nc3c(c(C)nn3-c3ccccc3)c2cc1OC returned IDH1 R132H inh -20.1% and DRD3 agonist 41.4*.
Cc1oc(-c2cccc(Cl)c2)nc1CSc1nc2ncccc2[nH]1 was read as IDH1 R132H inh -5.8% and DRD3 agonist 16.0.
For Cc1ccc(OCCCN2CCOCC2)c([N+](=O)[O-])c1 the results were IDH1 R132H inh 4.2%, B2AR arrestin 1.0%, DRD3 agonist -10.3, Integrin act MD 2.1% and D3 antag inconclusive.
For Oc1ccc(Cl)cc1CNC1CCCCC1 the results were IDH1 R132H inh 0.8%, DRD3 agonist -25.4, Integrin act MD 7.9% and D3 antag -23.6.
For O=C(c1cccs1)N1CCC(c2ccccc2)C1 (configuration not stated) the results were IDH1 R132H inh 21.5%, B2AR arrestin -0.2%, DRD3 agonist -8.1, Integrin act MD 4.9% and D3 antag -59.5*.
O=C(C(=Cc1ccc(F)cc1)C(=O)c1ccccc1)c1ccccc1 was read as DRD3 agonist -8.0 and D3 antag -61.5*.
Cc1ccc(-n2ncc3c(N4CCN(C)CC4)ncnc32)cc1Cl was read as IDH1 R132H inh 18.4% and DRD3 agonist -0.3.
For COc1ccc(OC)c(/C=N/NC(=O)c2cc(-c3ccc(C)o3)nc3ccccc23)c1 the results were IDH1 R132H inh 5.3%, B2AR arrestin -0.4%, DRD3 agonist 37.4*, Integrin act MD -19.3% and D3 antag 19.6.
Screening COc1ccc(OC)c(CN2CCN(CCCc3ccccc3)C(CCO)C2)c1 (configuration not stated) returned IDH1 R132H inh 10.9%, B2AR arrestin -0.2%, DRD3 agonist -25.9, Integrin act MD 7.2% and D3 antag -87.0*.
`O=C(Nc1ccc(F)cc1)Nc1nnc(Cc2ccccc2F)s1` gave IDH1 R132H inh 7.5%, B2AR arrestin -0.4%, DRD3 agonist 2.5, Integrin act MD 12.1% and D3 antag 3.9.
For CNc1ccc(-c2cccc(C(C)=O)c2)cn1 the results were DRD3 agonist -6.2 and D3 antag -10.7.
`CC(C)c1nc2sc3c(NCc4ccccc4)ncnc3c2c2c1COC(C)(C)C2` gave IDH1 R132H inh 2.0%, B2AR arrestin -1.5%, DRD3 agonist 0.0, Integrin act MD -6.4% and D3 antag -15.2.

Bioassay records from PubChem.
